This passage reports Potency, outcome and activity, negative = cell killing results from PubChem BioAssay (NCATS).

Inconclusive results are not listed. A number with no mark means an inactive call. Activity calls are given as the source filed them. Calls follow the shape of the dose curve; as a rule, active = well fitted curve in the direction sought with a large enough effect; inconclusive = small, poorly fitted or top-dose-only effect, or another doubt; inactive = no such curve, though single readings can be large; an effect the other way counts as inactive or inconclusive.

For one assay, the system named is MKL-1. Briefly: qHTS assay to identify novel small-molecules to repurpose for Merkel cell carcinoma treatment (AID 1296009). Also: nearly all actives have a fitted effect of over 60% in size. The following applies: MCC and control cell lines, CellTiter-Glo viability, 72 h; series mostly up to 46 µM. The method, boiled down: (§1)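 72 hr, 37 degree celsius; NPC 8-pt / MIPE 11-pt dose response; compound pinned in DMSO; CellTiter-Glo, 10 min RT, luminescence; normalized to no-cell and DMSO controls.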

For another assay, the system named is MKL-2. The description is as above. As to conditions: MCC and control cell lines, CellTiter-Glo viability, 72 h; series mostly up to 46 µM. The method, boiled down:
as §1
A general note: Cellular ATP, detected with luciferase, serves as a proxy for viable cell number.

A further assay has as its system NIH3T3. Described as above. The following applies: MCC and control cell lines, CellTiter-Glo viability, 72 h; at 44.8 µM (top of the series) unless noted. An outline of the steps:
as §1

For the next assay, the system named is UISO. Described as above. As to conditions: MCC and control cell lines, CellTiter-Glo viability, 72 h; series mostly up to 46 µM. The method, boiled down:
as §1

The subject of the next assay is WaGa. Described as above. As to conditions: MCC and control cell lines, CellTiter-Glo viability, 72 h; series mostly up to 46 µM. An outline of the steps:
as §1

Another assay deals with C33A. Briefly: Primary qHTS to identify gynecologic anti-cancer compounds using libraries of approved drugs and bioactive compounds (AID 1345084). Also: nearly all actives have a fitted effect of over 55% in size. As to conditions: Gynecologic cancer cell panel viability, ATPlite luminescence, 48 h; series mostly up to 57.5 µM. The method, boiled down:
(§2)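 48 h compound exposure at 37 C, 5% CO2; five-point qHTS. ATPlite luminescence readout of cell ATP.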
For orientation: qHTS replaces the single test concentration by a dilution series.

The subject of another assay is CAOV3. The description is as above. The following applies: Gynecologic cancer cell panel viability, ATPlite luminescence, 48 h; series mostly up to 57.5 µM. The method, boiled down:
as §2

In another assay the test system is CASKI. Described as above. The following applies: Gynecologic cancer cell panel viability, ATPlite luminescence, 48 h; series mostly up to 57.5 µM. The method, boiled down: as §2
The test system of the next assay is Es-2. The assay is described as above. The following applies: Gynecologic cancer cell panel viability, ATPlite luminescence, 48 h; series mostly up to 57.5 µM. The method, boiled down: as §2
The test system of a further assay is HeLa. The assay is described as above. As to conditions: Gynecologic cancer cell panel viability, ATPlite luminescence, 48 h; series mostly up to 57.5 µM. An outline of the steps:
as §2

Another assay has as its system Hek293T. The description is as above. As to conditions: Gynecologic cancer cell panel viability, ATPlite luminescence, 48 h, control line for the selectivity index; series mostly up to 57.5 µM. An outline of the steps:
as §2

The next assay deals with OV90. The description is as above. The following applies: Gynecologic cancer cell panel viability, ATPlite luminescence, 48 h; series mostly up to 57.5 µM. The method, boiled down: as §2
The test system of a further assay is PA-1. The assay is described as above. As to conditions: Gynecologic cancer cell panel viability, ATPlite luminescence, 48 h; series mostly up to 57.5 µM. An outline of the steps: as §2
In another assay the test system is SKOV3. The description is as above. As to conditions: Gynecologic cancer cell panel viability, ATPlite luminescence, 48 h; series mostly up to 57.5 µM. An outline of the steps: as §2
The test system of the next assay is Tov-21-G. Described as above. As to conditions: Gynecologic cancer cell panel viability, ATPlite luminescence, 48 h; series mostly up to 57.5 µM. The method, boiled down:
as §2

Another assay has as its system Tov112D. The assay is described as above. As to conditions: Gynecologic cancer cell panel viability, ATPlite luminescence, 48 h; series mostly up to 57.5 µM. An outline of the steps: as §2
Assay [1] is described as follows: Drug repurposing screens with cells derived from glioblastoma tumor samples (AID 1345199). Also: nearly all actives have a fitted effect of over 40% in size. As to conditions: GBM patient neurospheres viability, ATP luminescence, 48 h. An outline of the steps:
(§3)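 Four patient lines of CD133+ GBM neurospheres were screened at several concentrations; hits were retested in those lines plus three slower-growing GBM lines, using 48-hour treatment and ATP-based viability.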

The test system of the next assay is JEG-3. Briefly: Primary qHTS to identify gynecologic anti-cancer compounds using libraries of approved drugs and bioactive compounds (AID 1345084). Also: nearly all actives have a fitted effect of over 55% in size. As to conditions: Gynecologic cancer cell panel viability, ATPlite luminescence, 48 h; series mostly up to 57.5 µM. An outline of the steps:
as §2

A further assay relates to astro. Briefly: Drug repurposing screens with cells derived from glioblastoma tumor samples (AID 1345199). Also: nearly all actives have a fitted effect of over 40% in size. The following applies: viability, ATP luminescence, 48 h; series mostly up to 45.9 µM. The method, boiled down: as §3
The mark [2] stands for this setting: at 45.9 µM (top of the series), tumour line B.
[3] abbreviates: at 45.9 µM (top of the series), tumour line D.
Setting [4] is: at 46 µM (top of the series), tumour line A.
The mark [5] stands for this setting: at 46.1 µM (top of the series), tumour line C.
% is scaled to controls: 0 for no effect and ±100 for the full control effect; potency is read from the fitted curve at half-maximal effect.

With `COc1cc(NC(C)CCCN)c2ncccc2c1` (centres undefined), the Potency in the assay with MKL-1 is 2.99 µM (active); with MKL-2 it was 4.22 µM (active); with UISO, 3.35 µM (active); in the assay with WaGa, 3.76 µM (active); in assay [1] (tumour line A), 10 µM (active). Besides, the call in the assay with NIH3T3 was inactive. Moreover, the Potency entry with C33A, in the assay on CAOV3, with CASKI, with Es-2, with HeLa and with Hek293T was “inactive” in each case. Moreover, the Potency result with OV90, in the assay on PA-1, in the assay on SKOV3, in the assay on Tov-21-G and in the assay on Tov112D was “inactive” each time. Moreover, the activity, negative = cell killing in assay [1] (at 20 µM (top of the series), tumour line C) is 6.33%.
On to `COC(=O)c1nc(Cl)c(Cl)nc1N`, for which the Potency in the assay with MKL-1 was 1.33 µM (active); in the assay with MKL-2 it was 0.299 µM (active); in the assay with UISO, 6.68 µM (active); with WaGa, 1.5 µM (active); with C33A, 8.91 µM (active); with HeLa, 7.08 µM (active). Also, the Potency with Hek293T was 14.1 µM (active); in the assay on PA-1, 14.1 µM (active); in the assay with Tov-21-G, 12.6 µM (active); with Tov112D, 3.16 µM (active).
As for `C=CCCCCCCCCC(=O)O`, the Potency result in the assay with MKL-1, with MKL-2, in the assay with UISO, in the assay on WaGa, in the assay with C33A and in the assay on CASKI was “inactive” in each case. Moreover, the Potency entry in the assay with Es-2, in the assay with HeLa, with Hek293T, in the assay on JEG-3, in the assay on OV90 and with PA-1 was “inactive” throughout. Besides, the Potency result with SKOV3, in the assay on Tov-21-G, in the assay on Tov112D and with astro was “inactive” throughout. Also, the activity, negative = cell killing in assay [1] (setting [2]) is -14.2%; in [1] (setting [3]) it was -8.73%; in assay [1] (setting [4]), -10.4%; in assay [1] (setting [5]) it was 6.77%.
Turning to `O=C(OCc1ccccc1)c1ccccc1`, the Potency result in the assay with MKL-1, in the assay on MKL-2, in the assay on UISO, in the assay with WaGa, with C33A and in the assay with CAOV3 was “inactive” throughout. Also, the Potency result in the assay with CASKI, with Es-2, in the assay with HeLa, in the assay on Hek293T, with JEG-3 and with OV90 was “inactive” in each case. The Potency result in the assay with PA-1, with SKOV3, with Tov-21-G and in the assay on Tov112D was “inactive” in each case. Further, the activity, negative = cell killing in [1] (setting [2]) is -4.23%; in assay [1] (setting [3]), -19%; in assay [1] (setting [4]), -13.2%; in assay [1] (setting [5]) it was -10.1%.
As to `c1ccc2sc(SSc3nc4ccccc4s3)nc2c1`, the Potency result with MKL-1, in the assay on MKL-2, in the assay with UISO, in the assay on WaGa, in the assay with C33A and in the assay on CASKI was “inactive” each time. Further, the Potency entry with Es-2, in the assay on HeLa, with Hek293T, in the assay with JEG-3, in the assay with OV90 and with PA-1 was “inactive” throughout. In addition, the Potency entry in the assay with SKOV3, with Tov-21-G, in the assay with Tov112D and with astro was “inactive” throughout. Also, the activity, negative = cell killing in assay [1] (setting [2]) was -16.9%; in assay [1] (setting [3]) it was -20.4%; in assay [1] (setting [4]) it was -26.6%; in assay [1] (setting [5]) it was -28%.
As to `N=C(N)N`, the Potency entry with MKL-1, with MKL-2, with UISO, in the assay on WaGa, with C33A and with CAOV3 was “inactive” each time. The Potency entry in the assay with CASKI, with Es-2, in the assay with HeLa, with Hek293T, in the assay with JEG-3 and in the assay on OV90 was “inactive” each time. The Potency result in the assay with SKOV3, in the assay with Tov-21-G, in the assay on Tov112D and in the assay on astro was “inactive” throughout. In addition, the outcome with NIH3T3 was inactive. In addition, the activity, negative = cell killing in assay [1] (setting [2]) was -7.3%; in assay [1] (setting [3]), -23.5%; in assay [1] (setting [4]), -16.6%; in [1] (setting [5]) it was -13.1%.
